Screening results: PubChem BioAssay, National Center for Advancing Translational Sciences (NCATS)
Compounds with a hit are over-represented: about 9.2% of the library has one in this group of screens.
ELG1 repair inh = qHTS screen for small molecules that inhibit ELG1-dependent DNA repair in human embryonic kidney (HEK293T) cells expressing luciferase-tagged ELG1; HEK293T ELG1-luciferase reporter, luminescence, 16 h; DNA damage induced by 5-fluorouridine; Potency, µM (series often up to 46.1 µM), inactives show top-dose activity change, negative = inhibition, most hits filed as inhibitors; 330,000 compounds, 2.3% hits; AID 504467, 2011; also: % is scaled to controls: 0 for no effect and ±100 for the full control effect; nearly all actives have a fitted effect of over 55% in size
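Overnight (16 hr) co-exposure of 2,000 cells/well to 5-fluorouridine and compound at 37 °C preceded detection. Luciferase was quantified via ONE-Glo luminescence; loss of signal denotes inhibition.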
SMN2 splice enh = qHTS Assay for Enhancers of SMN2 Splice Variant Expression | HEK293 SMN2-luciferase splicing reporter, luminescence, 30-36 h | Potency, µM (top dose mostly 46.1 µM), for the others: top-dose activity change, positive = activation, actives largely listed as activators | 210,000 compounds, 2.8% hits | AID 1458, 2008; also: % of control where 0% means no effect; nearly all actives have a fitted effect of over 55% in size
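HEK293 cells carry an SMN2 […]–luciferase reporter in which exon 7 inclusion puts luciferase in frame. Cells were plated 10-12 h before compound addition, then incubated 30-36 h at 37C. ONE-Glo luminescence was read; sodium butyrate at 4.5 mM final served as control.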
ELG1 genotoxic = qHTS screen for small molecules that induce genotoxicity in human embryonic kidney (HEK293T) cells expressing luciferase-tagged ELG1 | HEK293T ELG1-luciferase reporter, luminescence, 16 h | Potency, µM (series often up to 46 µM), without a hit: at the highest dose activity change, positive = activation, usual class: activators | 330,000 compounds, 1.3% hits; also: % of control where 0% means no effect; nearly all actives have a fitted effect of over 60% in size
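Cells (2,000/well) expressing the ELG1-luciferase fusion are dosed by pin tool and kept 16 hr at 37 °C, 5% CO2. Signal comes from ONE-Glo luciferase reagent after 30 min at room temperature.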
FLuc modulator = qHTS profiling assay for firefly luciferase inhibitor/activator using purifed enzyme and Km concentrations of substrates (counterscreen for miR-21 project). Luciferin 4-monooxygenase (Photinus pyralis), P08659. purified FLuc, Km substrates, luminescence inhibition. Potency, µM (series often up to 57.5 µM), for inactives: top-dose activity change, negative = inhibition, usual class: inhibitors. 360,000 compounds, 6.9% hits. AID 588342, 2011;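 also: plate controls were vehicle for no effect and reference inhibitor for full effect; nearly all actives have a fitted effect of over 55% in size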
Target sequence (P08659 whole entry, looked up): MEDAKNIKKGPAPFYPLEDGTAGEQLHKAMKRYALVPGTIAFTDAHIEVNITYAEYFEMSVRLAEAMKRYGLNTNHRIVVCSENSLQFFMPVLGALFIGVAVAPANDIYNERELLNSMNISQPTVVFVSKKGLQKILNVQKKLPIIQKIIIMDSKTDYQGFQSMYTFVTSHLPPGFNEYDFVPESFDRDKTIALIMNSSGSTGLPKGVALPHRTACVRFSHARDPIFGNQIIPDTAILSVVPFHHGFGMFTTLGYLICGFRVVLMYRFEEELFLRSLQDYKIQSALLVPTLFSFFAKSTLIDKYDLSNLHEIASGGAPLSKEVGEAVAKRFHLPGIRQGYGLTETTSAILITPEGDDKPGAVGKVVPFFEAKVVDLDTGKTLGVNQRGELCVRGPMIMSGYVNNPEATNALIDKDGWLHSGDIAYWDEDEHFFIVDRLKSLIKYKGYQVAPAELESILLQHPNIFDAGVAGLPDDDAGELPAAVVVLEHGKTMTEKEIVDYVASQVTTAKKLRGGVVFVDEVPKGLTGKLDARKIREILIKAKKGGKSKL
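Biochemical qHTS of compounds, final roughly 60 µM downward over six points, against 10 nM purified firefly luciferase using Km concentrations of substrates (10 uM D-luciferin, 10 uM ATP) in Tris acetate pH 7.5 buffer; luminescence output.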
NPC1 promoter act = qHTS Assay for NPC1 Promoter Activators. 320,000 compounds, 2.4% hits. Potency, µM (top dose mostly 9.22 µM), for inactives: top-dose activation, most hits filed as activators. AID 485313, 2010. Huh7 NPC1 promoter luciferase reporter, 24 h; also: % of control where 0% means no effect; nearly all actives have a fitted effect of over 60% in size
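Luminescence read-out of NPC1 promoter-driven luciferase in stably transfected Huh7 cells; compounds delivered in DMSO and left 24 h at 37C, 5% CO2, qHTS titration format.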
Rab9 prom act = qHTS Assay for Rab9 Promoter Activators; Huh7 Rab9 promoter-luciferase reporter, luminescence, 24 h; Potency, µM (top dose mostly 9.22 µM), inactives show top-dose activation, negative = inhibition, actives largely listed as activators; 320,000 compounds, 2.8% hits; AID 485297, 2010; also: % of control where 0% means no effect; nearly all actives have a fitted effect of over 60% in size
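Rab9 promoter-driven luciferase in stably transfected Huh7 cells; 1500 cells/well rested 2 h, exposed to compound in DMSO for 24 h at 37 °C, 5% CO2. Luminescence read 10 min after adding luciferase reagent at ambient temperature.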
* = called active by the depositor; ? = inconclusive; nt = no result given; [ ] = another dose, or the depositor's remark. Calls follow the shape of the dose curve; as a rule, active = well fitted curve in the direction sought with a large enough effect; inconclusive = small, poorly fitted or top-dose-only effect, or another doubt; inactive = no such curve, though single readings can be large; an effect the other way counts as inactive or inconclusive. Potency is read from the fitted curve at half-maximal effect.

SMILES	ELG1 repair inh	SMN2 splice enh	ELG1 genotoxic	FLuc modulator	NPC1 promoter act	Rab9 prom act
c1ccc2oc(NC3=NCN(CC4CCCO4)CN3)nc2c1 (stereo not drawn)	?	13µM*	10µM*	17µM*	?	4µM*
CC(C)(C)NC(=O)c1ccc2c(c1)N(CC(=O)N1CCCCC1)C(=O)C(C)(C)O2	-2%	nt	0%	-3%	-1%	-5%
Cc1ccc(C(=O)N/C(=C\c2ccco2)C(=O)N2CCOCC2)cc1C	21µM*	nt	-6%	-2%	10%	0%
CC(C)N1C(=O)S/C(=C\c2ccc(-c3ccc(Cl)c(C(=O)O)c3)o2)C1=O	?	nt	1.2µM*	3µM*	0.5µM*	0.4µM*
Cc1cccc(-c2nc(-c3ccncc3)no2)c1	?	nt	9.2µM*	3µM*	1.6µM*	1.4µM*
COc1ccc(-n2nc(C(=O)N3CCN(c4ccccc4OC)CC3)c3c4ccccc4n(C)c3c2=O)cc1Cl	nt	?	nt	1%	nt	nt
COc1ccc(OC)c(Nc2ncnc3sc(-c4ccccc4)cc23)c1	-26%	11%	-1%	?	2%	-6%
O=C(Nc1ccon1)c1csc2ccccc12	-3%	?	0%	-10%	4%	-2%
CCOC(=O)c1c(Oc2ccc(OC)cc2)nnc(-c2ccccc2)c1-c1ccccc1	nt	-43%	nt	2%	nt	nt
CCc1ccc(OCCCC(=O)NCc2ccccc2)cc1	-5%	9%	2%	-16%	-2%	0%
C=CCn1cnc2c(c1=O)c1nc3ccccc3nc1n2-c1ccccc1	-6%	-10%	-2%	-1%	1%	6%
Cc1cccc(Nc2nc(-c3ccncc3)cs2)c1	?	-4%	3%	17µM*	1%	?
CCN(CC)S(=O)(=O)c1ccc2oc(C(=O)NCc3ccc(F)cc3)c(C)c2c1	12µM*	-22%	-8%	5%	-4%	-7%
O=C1/C(=C/c2cccc([N+](=O)[O-])c2)Oc2cc(O)ccc21	?	nt	0%	?	13%	3%
COc1ccc(N2CCN(C(=O)c3cc4c(s3)CCCCC4)CC2)cc1	-2%	nt	0%	17µM*	3%	-1%
Cc1cc(C(=O)N/N=C/c2ccc(C)s2)n[nH]1	?	nt	?	?	4µM*	3.2µM*
CC(=O)Oc1ccc2nc(-c3ccco3)oc(=O)c2c1	-5%	nt	-3%	12µM*	-3%	0%
CCN(CC)C(=S)SCC(=O)c1ccc(F)cc1	?	18µM*	?	15µM*	2.5µM*	2.5µM*
COc1ccc(/C(C)=N/Nc2ccc(C(=O)O)cc2)cc1OC	?	?	?	6.7µM*	0.63µM*	1.3µM*
Cc1ccc(C(=O)Nc2ccc(S(=O)(=O)Nc3onc(C)c3C)cc2)cc1	nt	-3%	nt	12µM*	nt	nt
O=C(CNCC1CCCO1)Nc1ccc([N+](=O)[O-])cc1C(=O)Nc1ccccc1F (stereo not drawn)	?	17%	-15%	1%	0%	-1%
OC(Cc1ccccc1)(Cc1ccccc1)c1ccccc1	nt	-7%[9.22 µM]	nt	nt	nt	nt
Fc1ccc(Nc2nc(SCc3ccccc3F)nc3ccccc23)cc1	nt	nt	nt	-1%	nt	nt
Cc1ccc(C(=O)Nc2cccc3cccnc23)cc1C	?	nt	?	12µM*	2.8µM*	?
Cc1ccccc1C(=O)NC(CC(C)C)C(=O)OCc1cc(=O)n2cc(Br)ccc2n1 (stereo not drawn)	?	11µM*	?	13µM*	4µM*	?
SMILES	ELG1 repair inh	SMN2 splice enh	ELG1 genotoxic	FLuc modulator	NPC1 promoter act	Rab9 prom act
CCC(C)c1ccccc1NC(=O)COC(=O)c1ccc(N2CCCC2)c([N+](=O)[O-])c1 (stereo not drawn)	-25%	-2%	-4%	0%	1%	-6%
COc1ccc(CNC(=O)C2CCN(S(=O)(=O)c3cccc4nonc34)CC2)cc1OC	nt	nt	nt	0%	nt	nt
O=C(NC(=S)Nc1ccccc1O)c1ccccc1Cl	?	13µM*	?	24µM*	?	3.2µM*
COc1ccc(/C=N/NC(=O)c2ccc(COc3ccccc3Cl)o2)c(OC)c1C	-12%	-8%	14%	3%	-6%	-7%
NC(=O)C1CCN(CC(O)COc2ccc(-c3ccccc3)cc2)CC1 (stereo not drawn)	-3%	nt	-5%	3%	2%	-2%
CC(C)C(=O)N1c2nc(-c3ccco3)nn2C2(CCCCC2)[C@@H]2CCCC[C@@H]21	nt	nt	nt	-7%	nt	nt
CN(C)CCNC(=O)c1ccccc1-c1cc2ccccc2c(=O)o1	1%	nt	0%	-1%	-1%	1%
Cc1cccc(NC(=O)c2cnn3c2NC(=C2CC2)C=C3C(F)F)n1	nt	nt	nt	4%	nt	nt
O=C(Nc1nc2ccccc2[nH]1)C12CC3CC(CC(C3)C1)C2	?	14µM*	?	3.4µM*	2µM*	2.8µM*
CCc1cccc(NC(=O)c2ccc3c(=O)n4c(nc3c2)CCCCC4)c1	-19%	nt	-8%	13µM*	?	23%
Cc1ccc(NC(=O)c2ccc(Cl)cc2Cl)c(C(=O)c2ccccc2)c1	nt	-29%	nt	0%	nt	nt
CC(=O)Nc1ccc(NC(=O)/C=C/c2ccc3c(c2)OCO3)cc1	1%	9%	9%	?	13%	19%
Cc1cccc(C(=O)N/N=C/c2ccc(OC3CSC3)cc2)c1	?	-2%	12%	11µM*	12%	2%
CC(C)c1nn2c(=O)cc(COC(=O)c3cccs3)nc2s1	nt	nt	nt	11µM*	nt	nt
CC(=O)c1cccc(NC(=O)CCS(=O)(=O)c2cc(Br)cc3c2N(C(=O)C2CC2)CC3)c1	nt	-11%	nt	1%	nt	nt
